Source: PubChem BioAssay
Active and inactive are the calls of the source.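 Rule for the calls, unless noted: active = compounds whose cell count with miR-34 switched on is under 0.7 times the count with it off; inactive = the rest.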

Key:
[1] = viability loss with induced miR-34 in A549 – imaging, A549 dox-inducible miR-34, nuclei and caspase counts, primary screen (AID 1347080); details: A549 miR-34 inducible, Hoechst nuclei count, 48 h
[2] = MELAS cybrid and Rieske KO viability enhancers – cell-based, MELAS cybrids, Rieske KO mouse fibroblasts, CellTiter-Glo, primary screen (AID 1508586;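 active = mean z-score across replicates of 1.96 or higher in either the MELAS or the Rieske mutant cell line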;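 note: z relative to plate mean and SD of compound and empty wells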); details: low glucose
[3] = galactose survival enhancers in mitochondrial complex I cybrids – cell-based, galactose medium, ATP luminescence, primary screen (AID 1645843;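 active = z-score of at least 1.8 in each of two replicates, scored against plate mean and spread of sample wells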;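 note: positive z means more ATP and so rescue of galactose-driven cybrid death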); details: complex I mutant cybrid cells, 72 h, stronger effect = higher value
[4] = P. berghei load reduction in hepatocytes – cell-based, HepG2, luciferase luminescence, HepG2 viability, primary screen (AID 624349; in the data active = parasite load remaining mostly below about 12%, no sharp cut-off; inactive = mostly above about 10%;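 note: 100% = mean of DMSO negative control wells on the same plate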); details: P. berghei liver stage in HepG2, luciferase luminescence, concentration not given here; parasite load remaining: stronger effect = lower value; viability: measured here: HepG2 viability without parasites
[5] = stronger effect = lower value, cell number ratio, induced over uninduced
[6] = measured here: relative caspase fold change +Dox/-Dox
[7] = measured here: total cells with miR-34 induction, stronger effect = lower value
[8] = measured here: total cells without miR-34 induction
[9] = MELAS cybrid survival, CellTiter-Glo 48 h, stronger effect = higher value
[10] = Rieske KO mouse fibroblast survival, CellTiter-Glo 72 h

Structure (SMILES) | fold change [1, 5] | fold change [1, 6] | cell count [1, 7] | cell count [1, 8] | z-score [2, 9] | z-score [2, 10] | z-score [3] | parasite load remaining [4] | viability [4] [%]
O=C(Nc1cc(Br)c(O)c(Br)c1)c1ccccc1 | 0.856 (inactive) | 0.708 | 7950 | 9290 | 0.106 (inactive) | -0.271 | 0.2 (inactive) | – | –
COc1ccc2c(C(=O)N(C)Cc3nonc3C)cc(-c3cnn(C)c3)nc2c1 | 0.963 (inactive) | 1.42 | 8090 | 8400 | -0.189 (inactive) | -0.423 | -0.54 (inactive) | – | –
O=C1CN(c2ccc(C(F)(F)F)cn2)CCN1Cc1ccc2c(c1)OCO2 | 0.887 (inactive) | 1.52 | 8410 | 9480 | 0.169 (inactive) | -0.106 | 2.96 (active) | – | –
c1ccc2c(c1)OCC(CNc1ncnc3nc[nH]c13)O2 (centres undefined) | 0.786 (inactive) | 0.972 | 6310 | 8020 | -0.539 (inactive) | 0.778 | -0.485 (inactive) | – | –
NC(=O)Cc1c[nH]c2ccccc12 | 0.914 (inactive) | 0.482 | 8170 | 8950 | 0.728 (inactive) | -0.479 | 0.1 (inactive) | – | –
Cc1cc(-c2cccc(OC(C)C)c2)nc(N)n1 | 0.871 (inactive) | 1.62 | 7710 | 8860 | -1.21 (inactive) | 0.889 | -0.56 (inactive) | – | –
O=C(CC1=CCCCC1)NCc1ccon1 | 0.939 (inactive) | 1.22 | 9490 | 10100 | 0.26 (inactive) | -0.5 | -0.49 (inactive) | – | –
Cc1nn(C)c(C)c1-c1ccnc(N2CCCC2c2nc(-c3cccnc3)no2)n1 (centres undefined) | 0.869 (inactive) | 1.21 | 6880 | 7910 | -0.00142 (inactive) | 0.462 | -0.385 (inactive) | – | –
O=c1[nH]cnc2sc3c(c12)CCCC3 | 0.885 (inactive) | 0.876 | 8460 | 9560 | -0.212 (inactive) | 0.0845 | 0.635 (inactive) | – | –
Cc1nsc(NC(=O)NC2CCc3ccccc3C2)n1 (centres undefined) | 0.899 (inactive) | 1 | 3190 | 3550 | -0.269 (inactive) | -0.339 | 1.48 (inactive) | – | –
CNC1(C)[C@H]2CC[C@H](C2)C1(C)C (some centres undefined) | 0.905 (inactive) | 1.29 | 9940 | 11000 | 0.54 (inactive) | -0.569 | 0.66 (inactive) | 95.3% (inactive) | 108
